Experimental findings from the supplement of paper PMC3898565 are described below.

± gives the uncertainty stated by the source.
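Also: viable cell number estimated from Alamar Blue fluorescence read at 560/90, part of a single-dose primary screen of an FDA-approved drug library.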

The test relates to U87. The test is described as follows: cell viability relative to vehicle control; higher = less growth inhibition (less active). The conditions noted are these: 10 µM; 72 h.
As to `Cc1c(O)cccc1C(=O)N[C@@H](CSc1ccccc1)[C@H](O)CN1C[C@H]2CCCC[C@H]2C[C@H]1C(=O)NC(C)(C)C`, the cell viability turned out to be 102.1 ± 1%.

With `Cn1c(NCCN(CCO)CCCc2ccc([N+](=O)[O-])cc2)cc(=O)n(C)c1=O`, the cell viability came out at 102 ± 3.1%.

Consider `Cc1nc2n(c(=O)c1CCN1CCC(c3noc4cc(F)ccc34)CC1)CCCC2`, for which the cell viability came out at 108 ± 1.7%.

`CCCN[C@H]1CCc2nc(N)sc2C1`: the cell viability came out at 105 ± 1.9%.

In the case of `COc1cc(C[C@@H](CO)[C@H](CO)Cc2ccc(O)c(OC)c2)ccc1O`, the cell viability is 96.4 ± 14%.

For `CC(C)(O)c1ccccc1CC[C@@H](SCC1(CC(=O)O)CC1)c1cccc(/C=C/c2ccc3ccc(Cl)cc3n2)c1`, the cell viability amounted to 101.8 ± 0.94%.

As for `CN1C(C(=O)Nc2ccccn2)=C(O)c2ccccc2S1(=O)=O` [Piroxicam], the cell viability was 103 ± 3.7%.

As for `Nc1nc(O)c2ncn(CCC(CO)CO)c2n1`, the cell viability came to 103 ± 2.2%.

`CN(C)CCC=C1c2ccccc2COc2ccccc21` [Doxepin]: the cell viability came out at 101.6 ± 0.79%.

Consider `CO[C@H]1/C=C/O[C@@]2(C)Oc3c(C)c(O)c4c(O)c(c5c(nc6cc(C)ccn65)c4c3C2=O)NC(=O)/C(C)=C\C=C\[C@H](C)[C@H](O)[C@@H](C)[C@@H](O)[C@@H](C)[C@H](OC(C)=O)[C@@H]1C`, for which the cell viability was 96.1 ± 1.3%.

For the compound `CC(=O)NC[C@H]1CN(c2ccc(N3CCOCC3)c(F)c2)C(=O)O1`, the cell viability was determined as 103 ± 1.8%.

For the compound `NC[C@H]1CC[C@H](C(=O)Oc2ccc(CCC(=O)O)cc2)CC1`, the cell viability is 104.6 ± 0.48%.

On to `Cc1ncc([N+](=O)[O-])n1CC(O)CCl` (centres undefined), for which the cell viability came out at 91.08 ± 0.44%.

On to `c1cnc(N2CCN(Cc3ccc4c(c3)OCO4)CC2)nc1` [Piribedil], for which the cell viability is 108.4 ± 0.77%.

For `CC(C(=O)O)c1ccc(CC2CCCC2=O)cc1` (centres undefined), the cell viability turned out to be 99.3 ± 2.7%.

In the case of `CCOC(=O)C1=C(C)NC(C)=C(C(=O)OC)C1c1cccc([N+](=O)[O-])c1` (centres undefined), the cell viability was 98.9 ± 2.8%.

Turning to `O=c1c(O[C@@H]2O[C@H](CO)[C@H](O)[C@H](O)[C@H]2O)c(-c2ccc(O)c(O)c2)oc2cc(O)cc(O)c12`, the cell viability amounted to 106 ± 1.8%.

Regarding `CCN1CCN(c2cc3c(cc2F)c(=O)c(C(=O)O)cn3C2CC2)CC1`, the cell viability was determined as 109 ± 1.3%.

`Cc1ncc([N+](=O)[O-])n1CC(C)O` (centres undefined) [1-(2-Methyl-5-nitro-imidazol-1-yl)-propan-2-ol]: the cell viability is 102.9 ± 0.98%.

As to `CC(C)c1ccc2oc3nc(N)c(C(=O)O)cc3c(=O)c2c1`, the cell viability stood at 107 ± 1.8%.

As for `C#C[C@]1(O)CC[C@H]2[C@@H]3CCc4cc(O)ccc4[C@H]3CC[C@@]21C`, the cell viability worked out at 102 ± 2.1%.

With `O=C(CCCN1CCC(O)(c2ccc(Cl)cc2)CC1)c1ccc(F)cc1` [Haloperidol], the cell viability is 107.5 ± 0.44%.

As for `CC1(C)O[C@@H]2[C@@H](CO[C@@]3(COS(N)(=O)=O)OC(C)(C)O[C@@H]23)O1`, the cell viability amounted to 129 ± 2%.

Take `Nc1[nH]c(=O)ncc1F`: the cell viability is 102 ± 1.7%.

For the compound `COc1cc(C)c(Cc2cnc(N)nc2N)cc1OC`, the cell viability turned out to be 100 ± 1.7%.

Regarding `COc1ccccc1OCCNCC(O)COc1cccc2[nH]c3ccccc3c12` (centres undefined) [Carvedilol], the cell viability was found to be 105 ± 2.2%.

Take `C[C@@H]1C[C@H]2[C@@H]3C[C@H](F)C4=CC(=O)C(Cl)=C[C@]4(C)[C@@]3(F)[C@@H](O)C[C@]2(C)[C@@]1(O)C(=O)CO`: the cell viability was 102.1 ± 0.4%.

`CN1[C@@H]2CC[C@H]1C[C@@H](OC(=O)c1c[nH]c3ccccc13)C2`: the cell viability is 105.3 ± 0.81%.

With `Cc1[nH]cnc1CN1CCc2c(c3ccccc3n2C)C1=O`, the cell viability turned out to be 93.5 ± 2.2%.

Take `Cc1cccc(C)c1NC(=O)C1CCCCN1C` (centres undefined): the cell viability amounted to 106 ± 0.63%.

On to `Cc1occc(=O)c1O`, for which the cell viability was determined as 106 ± 1.4%.

As for `Nc1nnc(-c2cccc(Cl)c2Cl)c(N)n1`, the cell viability came out at 102 ± 1.2%.

Take `CN1[C@@H](CC(=O)c2ccccc2)CCC[C@H]1C[C@H](O)c1ccccc1`: the cell viability came out at 98.58 ± 0.82%.

Take `C[C@@H]1CN(CCCn2c3ccccc3c3ccccc32)C[C@H](C)N1` [Rimcazole]: the cell viability is 109 ± 1.3%.

As for `CCC(C)(C)N=C(NC#N)Nc1cccnc1`, the cell viability is 107 ± 1.1%.

`CC(C)(C)NC(=O)[C@@H]1CN(Cc2cccnc2)CCN1C[C@@H](O)C[C@@H](Cc1ccccc1)C(=O)N[C@H]1c2ccccc2C[C@H]1O`: the cell viability came out at 105.6 ± 0.74%.

In the case of `CCOC(=O)[C@H](CCc1ccccc1)N[C@@H](C)C(=O)N1[C@H](C(=O)O)C[C@@H]2CCC[C@@H]21`, the cell viability came to 101 ± 1.5%.

On to `Nc1ccc2cn[nH]c2c1`, for which the cell viability turned out to be 108 ± 2.4%.

Take `NC1CCN(c2nc3c(cc2F)c(=O)c(C(=O)O)cn3-c2ccc(F)cc2F)C1` (centres undefined): the cell viability stood at 98.01 ± 0.56%.

The cell viability is a read-out of living cells in per cent, often relative to untreated cells.
